Rab9 prom act – Rab9 promoter activation; Huh7 Rab9 promoter-luciferase reporter, luminescence, 24 h; Potency, µM (titrated, usually from 9.22 µM), for inactives: top-dose activation, negative = inhibition, hits mostly activators; 320,000 tested, 2.8% active; AID 485297; further: % of control where 0% means no effect; nearly all actives have a fitted effect of over 60% in size
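Luciferase signal after 10 min detection reagent at ambient indicates Rab9 promoter upregulation; stably transfected Huh7 cells were treated 24 h with compound in DMSO at 37 °C, 5% CO2.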
FLuc modulator – counter-screen for miR-21 project: firefly luciferase inhibitors or activators; purified FLuc, Km substrates, luminescence inhibition; Potency, µM (titrated, usually from 57.5 µM), for the others: at the top dose activity change, negative = inhibition, usual class: inhibitors; 360,000 tested, 6.9% active; AID 588342;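 further: plate controls were vehicle for no effect and reference inhibitor for full effect; nearly all actives have a fitted effect of over 55% in size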
Target sequence (P08659 whole entry, looked up): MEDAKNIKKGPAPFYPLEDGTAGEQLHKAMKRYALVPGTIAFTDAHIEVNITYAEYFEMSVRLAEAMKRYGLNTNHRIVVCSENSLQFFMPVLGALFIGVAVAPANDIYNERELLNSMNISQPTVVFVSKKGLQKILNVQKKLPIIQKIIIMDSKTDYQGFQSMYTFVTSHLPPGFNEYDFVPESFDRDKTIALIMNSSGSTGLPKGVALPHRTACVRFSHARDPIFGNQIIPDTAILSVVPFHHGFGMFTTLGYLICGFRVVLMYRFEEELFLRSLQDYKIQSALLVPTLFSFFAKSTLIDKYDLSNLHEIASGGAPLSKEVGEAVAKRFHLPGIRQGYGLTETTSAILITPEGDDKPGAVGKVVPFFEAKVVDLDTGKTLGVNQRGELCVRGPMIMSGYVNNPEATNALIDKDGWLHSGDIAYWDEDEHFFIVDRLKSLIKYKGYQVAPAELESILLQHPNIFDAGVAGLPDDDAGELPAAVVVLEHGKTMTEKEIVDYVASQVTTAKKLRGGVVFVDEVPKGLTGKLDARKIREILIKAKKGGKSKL
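Purified P. pyralis luciferase, 10 nM final, with Km-level 10 uM D-luciferin and 10 uM ATP in 50 mM Tris acetate pH 7.5, 10 mM Mg acetate, 0.01% Tween-20, 0.05% BSA; 6-point qHTS titration about 60 µM downward; luminescence read.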
SMN2 splice enh – enhancers of SMN2 splice variant expression; HEK293 SMN2-luciferase splicing reporter, luminescence, 30-36 h; Potency, µM (titrated, usually from 46.1 µM), for the others: at the top dose activity change, positive = activation, usual class: activators; 210,000 tested, 2.8% active; further: % of control where 0% means no effect; nearly all actives have a fitted effect of over 55% in size
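HEK293 cells carry an SMN2 minigene-luciferase reporter in which exon 7 inclusion puts luciferase in frame. Cells were seeded at 2000 cells/well, attached for 10-12 hours, then exposed to compounds for 30-36 hours at 37C before ONE-Glo luminescence.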
ELG1 genotox – induces genotoxicity in HEK293T cells with luciferase-tagged ELG1 | HEK293T ELG1-luciferase reporter, luminescence, 16 h | Potency, µM (top dose mostly 46 µM), for inactives: top-dose activity change, positive = activation, hits mostly activators | 330,000 tested, 1.3% active; further: % of control where 0% means no effect; nearly all actives have a fitted effect of over 60% in size
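ELG1-luciferase HEK293T cells, 2,000/well; compound pinned in; 16 hr, 37 °C, 5% CO2; ONE-Glo, 30 min RT; luminescence on CCD imager.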
uPA surface inh – cell surface uPA generation inhibition. cell surface uPA generation assay, qHTS. 330,000 tested, 0.31% active. Potency, µM (top dose mostly 38.3 µM), inactives show at the highest dose activity change, negative = inhibition, actives largely listed as inhibitors; active means well fitted inhibition curve with a large enough effect; inconclusive means small, poorly fitted or top-dose-only effect; inactive means no such curve, though single readings can be large or run the other way; tested in mouse RAW 264.7 cells; further: on the % scale 0 is the no-effect control and ±100 the full control effect; nearly all actives have a fitted effect of over 55% in size
NPC1 prom act – activates the NPC1 promoter | Huh7 NPC1 promoter luciferase reporter, 24 h | Potency, µM (titrated, usually from 9.22 µM), for inactives: at the top dose activation, actives largely listed as activators | 320,000 tested, 2.4% active; further: % of control where 0% means no effect; nearly all actives have a fitted effect of over 60% in size
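Stably transfected Huh7 (NPC1 promoter→luciferase), 1500 cells/well in Opti-MEM + 10% FBS, 2 h settle, then compound 24 h at 37 °C. Luminescence after 10 min with Amplite reagent.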
Numbers without * were called inactive; ? = inconclusive; . = no result given; [ ] = dose if it differs, or a comment. The list is not random: actives were taken first. Their share in the collection is about 7.3%. Unless noted, the call rests on the fitted dose curve; in most records, active means well fitted curve in the direction sought with a large enough effect; inconclusive means small, poorly fitted or top-dose-only effect, or another doubt; inactive means no such curve, though single readings can be large; an effect the other way counts as inactive or inconclusive. Potency means the concentration at half of the fitted maximal effect.

SMILES	Rab9 prom act	FLuc modulator	SMN2 splice enh	ELG1 genotox	uPA surface inh	NPC1 prom act
COc1cc(NS(C)(=O)=O)ccc1Nc1c2ccccc2nc2ccccc12	-38%[46.1 µM]	12µM*	-77%	?	-91%	-24%[46.1 µM]
O=C(O)COc1ccc(/C=N/Nc2nc(Nc3ccccc3)nc(N3CCCCC3)n2)cc1	0%	0.67µM*	11%	-2%	-15%	-4%
Cc1cc(NC(=O)CSc2nnc(NCc3ccccc3)s2)no1	-4%	-6%	.	-1%	-12%	-5%
CCOC(=O)Cc1c(C)nc2c(-c3ccccc3)cnn2c1C	28%	?	17%	14%	14%	14%
COc1cc(C(=O)Nc2cccc(NC(=O)c3ccccc3)c2)cc(OC)c1OC	2%	15µM*	.	-8%	23%	-1%
Cc1ccc(/C=C/C(=O)Nc2nn[nH]n2)o1	0%	-3%	-4%	2%	0%	0%
CCCOc1ccccc1NC(=O)Nc1ccccc1Cl	2.8µM*	0%	-6%	-6%	-1%	3.5µM*
COC(=O)c1cc2oc3ccccc3c2n1CC(=O)Nc1ccc(Cl)cc1F	.	-2%	20%	.	.	.
Clc1ccc(-n2nnc(-c3ncc[nH]3)n2)cc1Cl	.	.	.	.	-10%	.
Oc1ccc(F)cc1-c1cc(-c2ccc3c(c2)OCCO3)n[nH]1	1.8µM*	2.4µM*	13µM*	?	-1%	3.2µM*
O=C(Nc1ccc2c(c1)OCO2)Nc1cnccn1	12%	?	58%	?	-23%	15%
Cc1oc(-c2ccc(C(=O)NCCCOC(C)C)cc2)nc1CS(=O)(=O)c1ccccc1	.	-11%	.	.	.	.
Cc1cccc(NC(=O)c2cccc(C(=O)Nc3cccc(C)c3)c2)c1	-3%[1.84 µM]	-8%	.	3%	-3%	2%
CC(=O)c1ccc(S(=O)(=O)Nc2cccc(-c3ccc(N4CCCCCC4)nn3)c2)cc1	.	4.8µM*	.	.	.	.
CC1=NN(c2nc3ccccc3[nH]2)C(=O)/C1=C/N(C)C	1.4µM*	2.1µM*	.	-10%	-20%	1.8µM*
Cc1cc(/C=C(/C#N)c2nc3ccccc3[nH]2)c(C)n1-c1cc(C(=O)O)cc(C(=O)O)c1	-12%	17µM*	-5%	-2%	-1%	-1%
O=C(N/N=C/c1c[nH]c2ccccc12)c1cccc([N+](=O)[O-])c1	5%	?	-8%	0%	-4%	13%
Cc1cc(C(=O)N/N=C/c2c[nH]c3ccccc23)c(C)o1	0%	19µM*	-3%	11%	-8%	1%
O=C(Nc1ccccc1Cl)c1ccc(-c2ccccn2)s1	1.4µM*	3.4µM*	.	?	-5%	2µM*
Cn1c(=O)[nH]c2cc(-c3noc(-c4ccc(Br)cc4)n3)ccc21	.	-5%	.	.	.	.
Cc1noc(C)c1-c1ccc2ncnc(NC3CC3)c2c1	.	.	7.9µM*	.	.	.
CC1CCN(S(=O)(=O)c2ccc3c(ccn3CC(=O)NCc3ccc(N(C)C)cc3)c2)CC1	.	2%	.	.	.	.
N#C/C(=C(/O)CSc1ccccn1)c1nc2ccccc2s1	-6%	21µM*	77%	6%	-5%	0%
O=C(CSc1nnc(Nc2ccccc2F)s1)c1cc2ccccc2o1	2%	-18%	20%	-1%	4%	0%
CCOc1ccc(NC(=O)Nc2ccc3c(c2)N(C)C(=O)CS3)cc1	-4%	-48%	-18%	-40%	2%	-1%
SMILES	Rab9 prom act	FLuc modulator	SMN2 splice enh	ELG1 genotox	uPA surface inh	NPC1 prom act
Cc1cc(C2=NNC(=Nc3ccccc3)SC2)c(C)n1C	1.4µM*	11µM*	?	?	0%	3.2µM*
CNS(=O)(=O)c1ccc(CNC[C@H]2O[C@@H](n3cnc(C(N)=O)n3)[C@H](O)[C@@H]2O)cc1	.	.	.	.	1%	.
O=C(O)CCSc1nnc(-c2ccc(Cl)cc2Cl)o1	.	0.85µM*	-30%	.	.	.
Cc1ccc(Nc2nc(CSc3nnc(-c4cccnc4)n3-c3ccccc3C)cs2)cc1	2%	11µM*	-44%	1%	0%	3%
Cc1cccc(Cn2cc(S(=O)(=O)c3ccc(Cl)cc3)c(=O)c3cc4c(cc32)OCO4)c1	.	-4%	-7%	.	.	.
Cc1cccc(CNc2ncnc3ccc(-c4cccc(NS(C)(=O)=O)c4)cc23)c1	.	.	-1%	.	.	.
Clc1cccc(N2CCN(c3ncnc4c3nc3n4CCCC3)CC2)c1	.	19µM*	?	.	.	.
COc1ccc(C2(CNC(=O)C(=O)Nc3ccc(C)c(Cl)c3)CCCC2)cc1OC	.	-5%	5%	.	.	.
CN(C)c1ccc(N=C/C=C2/N(C)c3ccccc3C2(C)C)cc1	20%	15µM*	-6%	4%	?	12%
COc1ccc(C)cc1NC(=O)c1ccc2nc(Cc3ccccc3)oc2c1	.	5%	.	.	.	.
CC1(C)CC(=O)C2=C(C1)Nc1ccccc1N=C2	-3%	6.7µM*	?	11%	.	-1%
Cc1ccn2c(C(=O)N/N=C\c3ccccc3[N+](=O)[O-])c(C)nc2c1	.	.	.	.	9%	.
COC(=O)N1[C@H](C)C=C[C@]1(Cc1ccccc1)C(=O)NCc1ccc(N(C)C)cc1	.	.	13µM*	.	.	.
COc1ccc(N2CC(C(=O)Nc3ccc(NC(C)=O)cc3)CC2=O)cc1 (configuration not stated)	.	3%	-2%	.	.	.
CCOc1ccc(-n2nc(CO)c(C(=O)NCc3cccs3)n2)cc1	.	19µM*	-10%	.	.	.
Nn1c(Cc2ccccc2)nc2cc(Cl)ccc2c1=O	-1%	0%	.	-2%	13%	-3%
Cc1ccc(NC(=O)COc2ccccc2)cc1Cl	0%	?	.	15%	2%	-5%
O=C(Nc1ccc(CN2CCS(=O)(=O)CC2)cc1)c1ccc(C(F)(F)F)cc1	-26%	17µM*	.	8%	-5%	-14%
O=C(COC(=O)Cc1cccs1)NCc1ccc(F)cc1	1%	1%	.	4%	-1%	-4%
Clc1ccccc1-c1nnc(COc2ccccc2)o1	.	21µM*	13µM*	.	.	.
C=CCn1c(=O)c2ccccc2n2c(SCC(=O)O)nnc12	0%	0%	.	0%	0%	3%
CC(C)(C)c1ccc(OCCSc2nc(-c3cccs3)nc3cc(=O)[nH]n23)cc1	.	15µM*	.	.	.	.
CC1CCN(S(=O)(=O)c2ccc3c(c2)c(=O)c(C(=O)NCc2ccc(Cl)cc2)cn3C)CC1	.	-4%	5%	.	.	.
CC(C)CC(=O)Nc1ccc(-c2nnn(CC(=O)NCc3ccco3)n2)cc1	?	11µM*	?	?	-6%	?
Cc1ccc(C(=O)N2CCc3cc(CNC(=O)CSc4ccccc4)ccc32)cc1	.	24µM*	.	.	.	.
O=C(NCCCO)c1ccc2[nH]c3ccccc3c2c1	1%	24µM*	12%	11%	2%	1%
Cc1ccc(NC(=O)CN2C(=O)S/C(=C/c3ccc(-c4cc(C(=O)O)ccc4C)o3)C2=O)cc1C	-1%	?	-11%	1%	.	-1%

Bioassay records: PubChem, National Center for Advancing Translational Sciences (NCATS)
